Assay results published in PubChem BioAssay (NCATS).
Inconclusive results are not listed. Calls of active or inactive are those of the source. Calls follow the shape of the dose curve; as a rule, active = well fitted inhibition curve with a large enough effect; inconclusive = small, poorly fitted or top-dose-only effect; inactive = flat fitted curve, though single readings scatter.

Legend:
Assay in all cases: qHTS profiling for inhibitors of Plasmodium falciparum proliferation (AID 504749); also: nearly all actives have a fitted effect of over 60% in size
Settings in all cases: P. falciparum in erythrocytes, SYBR Green DNA, 72 h; series mostly up to 28.7 µM
FAB9 = test system: FAB9
In short: (§1)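 P. falciparum-infected erythrocytes (0.3% parasitemia, 2.5% hematocrit final) were exposed to compounds for 72 h at 37 C in 5% CO2, then lysed with SYBR Green buffer overnight at room temperature; parasite DNA fluorescence was normalized to artemisinin and DMSO controls.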

GB4 = test system: GB4
In short: as §1

HB3 = test system: HB3
In short: as §1

ICS = test system: ICS
In short: as §1

JCK = test system: JCK
In short: as §1

N140 = test system: N140
In short: as §1

P93_24 = test system: P93_24
In short: as §1

P94_40 = test system: P94_40
In short: as §1

PAD = test system: PAD
In short: as §1

PC15 = test system: PC15
In short: as §1

Measured: Potency
Potency is read from the fitted curve at half-maximal effect.

COc1ccc2c(c1OC)C(=O)OC2[C@H]1c2c(cc3c(c2OC)OCO3)CCN1C (some centres not stated)
inactive: all assays above

COc1ccc([C@@H]2CNC(=O)C2)cc1OC1CCCC1
inactive: all assays above

Nc1nc2c(c(=O)[nH]1)N(C=O)[C@H](CNc1ccc(C(=O)N[C@@H](CCC(=O)O)C(=O)O)cc1)CN2
inactive: all assays above

CCCCCCCCCCCC(CC1OC(=O)C1CCCCCC)OC(=O)C(CC(C)C)NC=O (configuration not stated)
active: HB3 1260 nM | ICS 1120 nM | JCK 1000 nM | N140 631 nM | P93_24 891 nM | P94_40 355 nM | PC15 1120 nM

COc1cccc2c1C(=O)c1c(O)c3c(c(O)c1C2=O)C[C@@](O)(C(=O)CO)C[C@@H]3O[C@H]1C[C@H](N)[C@H](OC2CCCCO2)[C@H](C)O1 (some centres not stated)
active: FAB9 12600 nM | GB4 4780 nM | HB3 5010 nM | ICS 708 nM | JCK 12600 nM | N140 1580 nM | P93_24 2240 nM | P94_40 2510 nM | PAD 2240 nM | PC15 10000 nM

OCC(O)C(O)C(O)CO (configuration not stated)
inactive: all assays above

CCC(C(=O)O)C1CCC(C)C(C(C)C(O)C(C)C(=O)C(CC)C2OC3(C=CC(O)[C@@]4(CC[C@](C)(C5CC[C@@](O)(CC)C(C)O5)O4)O3)C(C)CC2C)O1 (some centres not stated)
active: FAB9 2240 nM | GB4 536 nM | HB3 891 nM | ICS 1000 nM | JCK 4470 nM | N140 891 nM | P93_24 891 nM | P94_40 501 nM | PAD 1410 nM | PC15 2000 nM
